Assay outcomes (PubChem)
HCV inhibitor: blocks hepatitis C virus. Huh7.5.1 HCVcc-Cre infection, luciferase reporter, 44 h. Potency, µM (top dose mostly 41.8 µM), without a hit: at the highest dose activity change, negative = inhibition, hits mostly inhibitors. 340,000 compounds, 3.4% hits. AID 651820; active = well fitted inhibition curve with a large enough effect; inconclusive = small, poorly fitted or top-dose-only effect, or another doubt; inactive = no such curve, though single readings can be large or run the other way; note: potency is the fitted concentration of half-maximal effect
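Antiviral activity was scored by luciferase reporter output from cells infected with HCVcc-Cre (~0.5 moi) in presence of compound, 44 h infection period, cells seeded 1,000/well 4 h prior.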
FMDV inh: antivirals against foot and mouth disease virus. 410,000 compounds, 1.2% hits. FMDV antiviral cell-based qHTS. Potency, µM (highest dose often 57.9 µM), without a hit: at the highest dose activity change, negative = inhibition, actives largely listed as inhibitors; calls by dose curve; tested in HEK293T cells; note: read-out not given here; potency is the fitted concentration of half-maximal effect; nearly all actives have a fitted effect of over 45% in size
HCMV antiviral: inhibitors of human cytomegalovirus. 410,000 compounds, 4.5% hits. HFF cells, HCMV-luciferase reporter, 72 h; hits give low values. activity change, negative = inhibition, % at 57.5 µM; in the data active = activity change below about -60%; inconclusive = no clear call, values can overlap the other calls; inactive = above about -39%
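Inhibition of viral replication was scored as loss of reporter luminescence in HFFs infected with HCMV-luciferase (MOI 1 PFU/cell) for 72 h; compounds tested at 2 doses, normalized to buffer and Salinomycin controls.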
Marburg entry inh: Marburg virus entry inhibition; Marburg virus pseudotyped entry inhibition, cell reporter; Potency, µM (highest dose often 37.8 µM), inactives show at the highest dose activity change, negative = inhibition, most hits filed as inhibitors; 300,000 compounds, 1.8% hits; AID 540276; calls by dose curve; tested in HEK293 cells; note: potency is the fitted concentration of half-maximal effect
LASV entry inh: blocks Lassa virus binding to or entry into cells; Potency, µM (highest dose often 37.9 µM), without a hit: at the top dose activity change, negative = inhibition, actives largely listed as inhibitors; 300,000 compounds, 1.2% hits; AID 540256; Lassa virus pseudotype entry inhibition, cell reporter; calls by dose curve; tested in HEK293 cells; note: potency is the fitted concentration of half-maximal effect; nearly all actives have a fitted effect of over 50% in size
* hit, by the source's call; [ ] = another dose, or the depositor's remark. Rows were chosen to be rich in hits. Some 7.9% of all compounds tested hit in one or more screens of this group. % is set by controls: 0 for no effect and ±100 for the full control effect.

Results for Cn1c(=O)c2c(SCC(=O)Nc3ccc4c(c3)OCCO4)nc(CC(C)(C)C)nc2n(C)c1=O ?
HCV inhibitor: -1%; FMDV inh: -29%; HCMV antiviral: -64*

How did COc1ccc(-c2noc(COc3cc(C)c(Br)c(C)c3)n2)cc1OC do in these assays?
FMDV inh: -21%; HCMV antiviral: 6; Marburg entry inh: -1%[46.1 µM]; LASV entry inh: 5%[46.1 µM]

What do the screens show for `COC(=O)C1CCCCN1Cc1ccc2c(c1)CN(C(=O)c1ccc(F)cc1)CCO2` (stereo not drawn)?
FMDV inh: -8%

Results for CCN(CC)S(=O)(=O)c1csc(C(=O)NCc2ccccc2)c1 ?
HCV inhibitor: inconclusive; FMDV inh: inconclusive; HCMV antiviral: -71*; Marburg entry inh: 24%; LASV entry inh: inconclusive

How did COc1ccc(NC(=O)CCNS(=O)(=O)c2ccc3c(c2)CCN3C(=O)C2CC2)cc1Cl do in these assays?
FMDV inh: -18%; HCMV antiviral: -18; LASV entry inh: -13%[46.1 µM]

Results for COc1ccc(NC(=O)CN(c2ccc(OC)c(Cl)c2)S(=O)(=O)c2ccccc2)cc1 ?
HCV inhibitor: inconclusive; FMDV inh: 20%; HCMV antiviral: inconclusive

How did O=C(Nc1ccc(Cl)cc1)c1csc(N2CCN(Cc3ccccc3)C2=O)n1 do in these assays?
HCMV antiviral: -12

Results for CC(C)(C)n1nc2c(c1NC(=O)c1cc([N+](=O)[O-])ccc1Cl)CS(=O)(=O)C2 ?
HCV inhibitor: 1%; FMDV inh: inconclusive; HCMV antiviral: active

How did CCOC(=O)Cn1c(=O)oc2cc(S(=O)(=O)Nc3ccc(N(CC)CC)cc3C)ccc21 do in these assays?
HCV inhibitor: -7%; FMDV inh: -7%; HCMV antiviral: -77*; Marburg entry inh: -1%

What do the screens show for `O=C(NCc1ccc(F)c(F)c1)c1cnc(N2CCN(CCc3ccccc3)C2=O)o1`?
HCMV antiviral: 3

What do the screens show for `O=c1c2cc([N+](=O)[O-])ccc2nc2n1CCCC2`?
HCV inhibitor: 0%; FMDV inh: -7%; HCMV antiviral: -65*; Marburg entry inh: inconclusive; LASV entry inh: inconclusive

Results for COc1ccccc1-c1ccc2n(c1=O)C[C@@H]1[C@@H](CO)[C@H](C(=O)NCCCN(C)C)N(C(C)=O)[C@H]21 ?
HCMV antiviral: 3

How did COc1ccccc1NC(=O)c1cccc(S(=O)(=O)N2CCN(Cc3ccccc3)CC2)c1 do in these assays?
HCV inhibitor: 10µM*; FMDV inh: -29%; HCMV antiviral: -8; Marburg entry inh: -17%[46.1 µM]; LASV entry inh: inconclusive

How did O=C(Nc1ccccc1)c1cccc(S(=O)(=O)Nc2cccc(F)c2)c1 do in these assays?
FMDV inh: 9%; HCMV antiviral: -11; LASV entry inh: -8%[46.1 µM]

Results for CCOC(=O)c1noc2nc(C)n(CC(=O)Nc3cccc(OC)c3)c(=O)c12 ?
FMDV inh: -8%; HCMV antiviral: -16; LASV entry inh: inconclusive

What do the screens show for `C=CCSC1=C(C#N)C(c2ccccc2Cl)C(C(=O)c2cccs2)C(O)(C(F)(F)F)N1` (stereo not drawn)?
HCV inhibitor: inconclusive; FMDV inh: -23%; HCMV antiviral: -70*; Marburg entry inh: inconclusive; LASV entry inh: -2%

What do the screens show for `CN(C)CCOC(c1ccc(Cl)cc1)c1ccccn1` (stereo not drawn)?
HCV inhibitor: inconclusive; FMDV inh: -14%; HCMV antiviral: -31

What do the screens show for `CCN(Cc1ccncc1)Cc1ccc2c(c1)CN(C(=O)c1ccccc1-n1cccn1)CCO2`?
FMDV inh: -10%

How did Cn1cc(C(=O)c2ccc(Cl)cc2Cl)cc1C(=O)N/N=C(\N)COc1ccc(Cl)cc1 do in these assays?
HCV inhibitor: 13µM*; FMDV inh: inconclusive; HCMV antiviral: 0; Marburg entry inh: inconclusive; LASV entry inh: inconclusive

Results for CC(C)(C)c1ccc(-c2nnc(SCC(=O)Nc3sc4c(c3C#N)CCCC4)o2)cc1 ?
HCV inhibitor: -16%; FMDV inh: 5%; HCMV antiviral: -102*; Marburg entry inh: inconclusive; LASV entry inh: inconclusive

Results for COc1cccc(N2CCN(C(=O)c3c4c(nc5ccccc35)C(=O)N(C3CCCCC3)C4)CC2)c1 ?
FMDV inh: -11%; HCMV antiviral: 11; LASV entry inh: -9%[46.1 µM]

Results for c1ccc(-c2cn(-c3ccccc3)c3ncnc(N4CCN(c5ccccc5)CC4)c23)cc1 ?
FMDV inh: 0%; HCMV antiviral: inconclusive; LASV entry inh: 4%[46.1 µM]

What do the screens show for `COc1ccc(Cn2c(-c3ccc(C)cc3)c[n+]3ccccc23)cc1`?
HCV inhibitor: inconclusive; FMDV inh: inconclusive; HCMV antiviral: -97*; Marburg entry inh: inconclusive; LASV entry inh: 6.3µM*

What do the screens show for `CC(=O)N1CC2=C(CCCC2)C(C)CC12CCCCC2` (stereo not drawn)?
Marburg entry inh: -18%

How did COC(=O)c1sccc1S(=O)(=O)N1CCC(n2c(CC3CCCC3)nc3cccnc32)CC1 do in these assays?
FMDV inh: -4%

Results for CCN(CC)C1CCN(C(=O)c2cnn(-c3nccc(-c4ccco4)n3)c2C(C)C)C1 (stereo not drawn) ?
FMDV inh: -2%

How did COc1ccc(OC)c(CNC(=O)CSc2c3c(nc4cc(Cl)ccc24)CCCC3)c1 do in these assays?
FMDV inh: inconclusive; HCMV antiviral: -60*; Marburg entry inh: inconclusive; LASV entry inh: -5%[46.1 µM]

What do the screens show for `Cc1c(C(=O)NCc2ccccc2C(F)(F)F)sc(=O)n1Cc1ccc2ccccc2c1`?
FMDV inh: -5%; HCMV antiviral: -71*

How did CCC(=O)Nc1nc(C)c(-c2csc(Nc3cccc(O)c3)n2)s1 do in these assays?
HCV inhibitor: 7.1µM*; FMDV inh: -14%; HCMV antiviral: 83

How did COc1ccc(CN(C(=O)c2nsc(Cl)c2Cl)C(C(=O)NC2CCCC2)c2ccc(OC)cc2)cc1 (stereo not drawn) do in these assays?
HCV inhibitor: -8%; FMDV inh: -2%; HCMV antiviral: 12; Marburg entry inh: inconclusive; LASV entry inh: 21µM*

Results for CSc1ncccc1C(=O)N1CCOc2ccc(C(C)(O)CCn3cccn3)cc2C1 (stereo not drawn) ?
FMDV inh: -2%
